Compound activity: PubChem BioAssay, several laboratories
APOBEC3A inh: APOBEC3A ssDNA deaminase inhibitors, primary screen, selectivity assay for APOBEC3G inhibitor project, biochemical, FAM/TAMRA oligo cleavage fluorescence. recombinant A3A, FAM/TAMRA ssDNA deamination fluorescence. inhibition, % at 20 µM. actives 0.41% (n = 330,000);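 active means at least 40% inhibition at 20 µM here, with at most 30% in a related deaminase screen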
Target sequence (P31941 whole entry, looked up): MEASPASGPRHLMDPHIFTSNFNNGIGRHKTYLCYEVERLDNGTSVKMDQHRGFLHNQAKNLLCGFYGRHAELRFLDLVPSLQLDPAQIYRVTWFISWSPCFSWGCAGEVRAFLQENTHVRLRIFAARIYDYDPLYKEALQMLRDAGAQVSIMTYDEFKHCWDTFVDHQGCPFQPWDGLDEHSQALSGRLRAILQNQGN
Fh CTSL1 inh: Fasciola hepatica cathepsin L1 inhibitors, primary screen, counter-screen for PFM18AAP inhibitor project, biochemical, QFRET, fluorogenic peptide substrate; recombinant F. hepatica cathepsin L1, Z-Leu-Arg-MCA fluorescence; AID 1906, 2009; actives 0.49% (n = 300,000); inhibition, % at 5.96 µM;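 active means inhibition above the mean of all tested compounds plus 3 SD, set per screening campaign, cut at about 17% in these data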
APOBEC3G inh: APOBEC3G DNA deaminase inhibitors, primary screen, biochemical, fluorescence, single-stranded DNA substrate, uHTS; recombinant A3G, ssDNA deamination FAM/TAMRA fluorescence; inhibition, % at 20 µM; DNA dC->dU-editing enzyme APOBEC-3G (Homo sapiens), Q9HC16; actives 0.28% (n = 330,000);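 active means inhibition of at least 40% at 20 µM, with no more than 30% in the related APOBEC3A deaminase screen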
Target sequence (Q9HC16 whole entry, looked up): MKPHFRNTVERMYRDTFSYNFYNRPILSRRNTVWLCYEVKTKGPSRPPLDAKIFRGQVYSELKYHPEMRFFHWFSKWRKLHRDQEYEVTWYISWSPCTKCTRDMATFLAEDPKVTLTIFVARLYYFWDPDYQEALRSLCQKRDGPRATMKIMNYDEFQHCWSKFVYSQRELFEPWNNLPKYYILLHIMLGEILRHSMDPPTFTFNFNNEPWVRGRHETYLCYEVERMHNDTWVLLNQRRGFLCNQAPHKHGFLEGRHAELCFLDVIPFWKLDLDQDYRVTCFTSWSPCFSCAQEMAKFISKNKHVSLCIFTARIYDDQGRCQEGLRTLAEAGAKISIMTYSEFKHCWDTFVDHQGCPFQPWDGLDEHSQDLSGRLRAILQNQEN
HGIII-sPLA2 inh: human group III sPLA2 inhibitors, primary screen, biochemical, QFRET, BODIPY PC-A2 liposome substrate | Group 3 secretory phospholipase A2 (Homo sapiens), Q9NZ20 | QFRET BODIPY PC-A2 liposome hydrolysis, fluorescence | inhibition, % at 12.2 µM | actives 0.56% (n = 370,000);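 active means inhibition above mean plus 3 SD of compounds lying within the high and low control bounds, cut at about 19% in these data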
NALP1 inh: NALP1 inflammasome inhibitors in reconstituted yeast, colorimetric, S. cerevisiae, triplicate retest; S. cerevisiae NALP1/ASC/caspase-1 growth, X-gal OD620, 72 h; inhibition, % at 10 µM; actives 0.61% (n = 280,000); AID 2071, 2009; in the data active means inhibition mostly above about 24%, no sharp cut-off; inactive means mostly below about 32%
A number is an active result; 0 = inactive; - = no result shown. In the library only some 2% were active in any assay of this set; here they are far more common.

SMILES	APOBEC3A inh	Fh CTSL1 inh	APOBEC3G inh	HGIII-sPLA2 inh	NALP1 inh
Cc1c(C#N)c(NC(=O)CCl)n(Cc2cccs2)c1C	0	51	0	0	0
Cc1[nH]n(-c2ccccc2)c(=O)c1C(=O)c1ccccc1	0	0	0	0	-
CCCC1CCC2(CC1)CCC2OC(=O)Nc1cccc(C(F)(F)F)c1 (stereo not given)	-	-	-	0	-
NC(=S)N/N=C\c1c2ccccc2cc2ccccc12	-	84	-	0	0
O=C(CNC(=O)c1ccco1)OC(C(=O)c1ccccc1)c1ccccc1 (stereo not given)	0	19	0	0	0
O=C1NC(=Nc2ccccc2)S/C1=C\c1cccn1-c1ccccc1	0	0	0	0	39
Cc1cc(C)c2c(=O)n(CC(=O)NCCCN3CCN(c4ccccc4F)CC3)sc2n1	0	0	53.5	-	0
Fc1cccc(CNC(=S)OC2CCC23CCC(c2ccccc2)CC3)c1 (stereo not given)	-	-	-	0	-
COC(=O)c1cc(=O)n(Cc2ccc(F)cc2)c(=Nc2ccccc2)s1	0	0	0	0	-
O=C(COC(=O)[C@H](Cc1ccccc1)N1C(=O)c2ccccc2C1=O)Nc1ccc2c(c1)OCO2	0	22.5	0	0	0
CN(C(=O)CSc1ncnc2scc(-c3ccccc3)c12)C1CCS(=O)(=O)C1 (stereo not given)	0	17	0	0	0
CC(C)(C)c1ccc(C(=O)NCCC(=O)NC2=NCCS2)cc1	0	-	0	0	-
CCOC(=O)[C@H](Cc1ccccc1)NC(=O)[C@H]1C[C@@]2(N3CCCCC3)c3ccccc3N(C(=O)OC(C)(C)C)[C@H]2N1C(=O)OC(C)(C)C	-	-	-	0	-
CCOc1ccc(C2CC(c3cccc(C)c3)n3ncnc3N2)cc1 (stereo not given)	0	0	0	0	0
CC(Sc1nc2ccccc2s1)C(=O)Nc1nnc(C(C)C)s1 (stereo not given)	0	0	0	-	0
CCn1c(Cc2ccccc2)nnc1SCC(=O)Nc1ccccc1F	0	0	0	0	33.3
Cc1ccc(-c2nn3c(C)nnc3s2)cc1NC(=O)c1ccc(-c2ccc(Cl)cc2Cl)o1	43.2	0	0	0	0
S=c1[nH]nc(-c2n[nH]c3c2CCC3)n1N=Cc1cccs1	-	-	-	0	-
COc1ccc2[nH]c(=O)c(CN(C(=O)c3ccco3)C3CCCCC3)cc2c1	0	0	0	0	26.1
NC(=O)C1CCN(c2nc(-c3ccc4c(c3)CCO4)cs2)CC1	-	-	-	0	-
CC(C)CCN1CC(O)=C(c2nc3ccccc3[nH]2)C1=N	0	0	0	0	0
CC(=O)c1c(N2CCCCC2)nc(=S)n(-c2ccccc2)c1C	0	0	0	0	0
O=S1(=O)c2ccc(N3CCCC3)cc2Oc2ccccc2CN1Cc1cn(Cc2ccccc2C(F)(F)F)nn1	-	-	-	0	-
Nc1nc(SCC(=O)Nc2ccc([N+](=O)[O-])cc2)[nH]c(=O)c1NC(=O)c1ccc(Br)cc1	0	0	0	0	26.9
O=C(Cc1ccc(O)cc1)NCCNC(=S)NCc1ccccc1	0	25.2	0	0	0
SMILES	APOBEC3A inh	Fh CTSL1 inh	APOBEC3G inh	HGIII-sPLA2 inh	NALP1 inh
C=CCN1C(=O)[C@@H](CC(=O)N2CCCCC2)[C@]2(C(=O)OC)CCCCC=C12	-	-	-	0	-
CCCCC(=O)N1CCN(C(=O)c2ccc3c(c2)nc(C)n3C2CCCC2)CC1	-	-	-	0	-
O=C1C(Cl)=C(Nc2ccc3cn[nH]c3c2)C(=O)c2ccccc21	-	27.9	-	0	-
C(=C\c1nc(-c2ccccc2)no1)/c1ccccc1	0	0	0	0	0
Cc1cc(N)n2nc(C)c(-c3ccc(Cl)cc3)c2n1	0	0	0	0	33
Cc1ccccc1N1C(=O)CC(c2c[nH]c3ccccc23)C1=O (stereo not given)	0	0	0	0	23
CN(C)CCCN(C(=O)/C=C/c1cccs1)c1nc2c(F)cccc2s1	-	-	-	0	0
O=C(Nc1ccc(F)cc1)OCc1cn(Cc2cccc(Cl)c2)nn1	-	-	-	0	-
CC(C)CNc1cccc2c1S(=O)(=O)N(Cc1cn(Cc3ccc(F)cc3)nn1)Cc1ccccc1O2	-	-	-	0	-
COc1ccccc1N(/N=C1\Sc2ccccc2C1=O)C(C)=O	0	30.4	0	0	-
COc1ccc(C2C(C(=O)N3CCN(C=O)CC3)CC(=O)N2c2ccc(OC)cc2)cc1 (stereo not given)	-	-	-	0	-
CC(C)(C)c1ccc(-c2nnc3sc(COc4ccccc4)nn23)cc1	-	-	-	0	-
COc1cc(C(=O)NC2CCCCN(Cc3ccc(Cl)cc3)C2=O)cc(OC)c1OC (stereo not given)	-	-	-	0	-
Cc1ccc(NC(=S)c2nc3ccccc3[nH]2)c(C)c1	0	0	0	31.2	0
O=[N+]([O-])c1ccc(Nc2ccccn2)c([N+](=O)[O-])c1	0	0	0	0	26
COc1ccc(CNC(=O)Cn2c(=O)oc3ccccc32)cc1OC	0	0	0	0	43
CCc1ccc(C(=O)CN(C#N)c2nc(C)cc(C)n2)cc1	0	58	0	0	0
COc1ccccc1NC(=O)CSCc1ccc([N+](=O)[O-])cc1	0	0	0	0	41
O=C(NCC1COc2ccccc2O1)c1ccc(NC(=O)c2c(Cl)cccc2Cl)cc1 (stereo not given)	-	-	-	0	-
CCCC1CCC2(CCCN2CCOC(=S)Nc2ccccc2)CC1 (stereo not given)	-	-	-	0	-
Oc1ccc(O)c(C=NNC(=S)NC2CC3CC2C2C=CCC32)c1 (stereo not given)	-	-	-	0	-
O=C1CSC(c2cccc([N+](=O)[O-])c2)N1c1c(F)cccc1F (stereo not given)	0	20	0	0	0
COC(=O)C1=C(C)N(Cc2ccccc2)C(=NCc2ccc(OC)cc2)N[C@H]1c1cccc(F)c1	0	0	0	0	0
CN(C)CCNC=C(C(=O)Nc1ccc(Cl)cc1Cl)C(=O)Nc1ccc(Cl)cc1Cl	0	0	0	0	80
CC1CCN(CCCCOc2cccc(Br)c2)CC1	0	0	0	0	0
SMILES	APOBEC3A inh	Fh CTSL1 inh	APOBEC3G inh	HGIII-sPLA2 inh	NALP1 inh
COC(=O)C1Cc2ccccc2CN1C(=O)CCl (stereo not given)	0	48	0	0	0
CCC(C)C(NC(=O)c1ccccc1NC(=O)c1ccc(OC)cc1)C(=O)NCc1ccco1 (stereo not given)	0	45	0	0	0
Cc1c(C#N)c(NC(=O)CCl)n(Cc2ccccc2)c1C	0	40	0	0	0
CC(C)c1onc(C(=O)NCc2ccccc2)c1[N+](=O)[O-]	0	17.6	0	0	0
Oc1[nH]c2ccccc2c1N=Nc1ccccn1	-	-	-	0	-
Cc1cc(C)nc(N(C#N)CC(=O)c2ccccc2)n1	0	69	0	0	0
COc1ccc(NC(=O)c2cc3cccc(OC)c3oc2=Nc2ccc(C(=O)O)cc2)cc1OC	-	-	-	0	28.4
